Assay [1] can be described thus: resazurin metabolic signal in HepG2 cells – cell-based, resazurin fluorescence, 24 h, PK04 Diversity Set, profiling panel (AID 1172). The settings on record: HepG2 viability, higher = more signal. Background: Resazurin is reduced to fluorescent resorufin, in cell work by metabolically active cells.
A short description of assay [2]: budding yeast growth changes without added modifier – OD600, strain BY4716, 24 h, basal condition, primary screen (AID 1173). The settings on record: S. cerevisiae BY4716 growth, OD600, 24 h; higher = more signal, called active from +8 up or from −8 down.
Assay [3] can be described thus: viability profiling in MM1S myeloma cells – cell-based, resazurin fluorescence, basal, 24 h, PK04 Diversity Set, profiling panel (AID 1174).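 Note: MM1S multiple myeloma cell line.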 The following applies: higher = more signal, called active from +8 up or from −8 down.
Assay [4] addresses Dihydroorotate dehydrogenase (quinone), mitochondrial (Plasmodium falciparum (isolate 3D7)) (UniProt Q08210). The assay can be described thus: inhibition of P. falciparum DHODH – biochemical, C-terminal His tag, absorbance 600 nm, primary screen (AID 1175).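 Note: recombinant parasite enzyme with a five histidine tag at its C terminus.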 The settings on record: PfDHODH enzyme, DCIP absorbance 600 nm; higher = more signal, called active from +8 up or from −8 down.

Assay [5] can be described thus: inhibition of PAO1 biofilm formation – strain PAO1, LB-PBS medium, absorbance 600 nm, primary screen (AID 1176). The following applies: P. aeruginosa PAO1 growth/biofilm, A600, 12 h; higher = more signal.
A short description of assay [6]: growth modulation of vineyard yeast isolate – strain RM11-1a, OD600, basal, 24 h, primary screen (AID 1177).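 Note: cultures grown under basal conditions with no added stressor.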 The following applies: S. cerevisiae RM11-1a growth, OD600, 24 h; higher = more signal, called active from +8 up or from −8 down.
The nature of assay [7]: growth of efflux-deficient E. coli DRC39 – strain DRC39, OD650, 24 h, E. coli filamentation inducers, primary screen (AID 1178).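 Note: growth measured as culture turbidity by optical density at 650 nm.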 The following applies: E. coli DRC39 acrAB, higher = more signal, called active from +8 up or from −8 down.
Assay [8] is described as follows: growth of efflux-deficient E. coli DRC39 – strain DRC39, OD650, 48 h, E. coli filamentation inducers, primary screen (AID 1179).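 Note: screen aims at cell division blockers that make cells filament.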 The following applies: E. coli DRC39 delta-acrAB growth, higher = more signal, called active from +8 up or from −8 down.
The nature of assay [9]: viability profiling in RPMI8226 myeloma cells – cell-based, resazurin fluorescence, basal, 24 h, PK04 Diversity Set, profiling panel (AID 1180).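 Note: RPMI8826 multiple myeloma cell line at 5000 cells per well.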 The settings on record: higher = more signal.
Assay [10] addresses E3 ubiquitin-protein ligase XIAP (Homo sapiens) (UniProt P98170). Kind of assay: small molecules binding XIAP protein – biophysical, small-molecule microarray, fluorescence 635 nm, primary screen (AID 1181).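 Note: score merges 667 nm emission and signal to noise over triplicate slides.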 The following applies: higher = more signal.
Assay [11] relates to XIP peptide (Xip251-270) binding. The assay can be described thus: XIP fragment 251-270 binding compounds – biochemical, small-molecule microarray, fluorescence 635/667 nm, 0.1 µg/mL protein, primary screen (AID 1182). The following applies: fluorescent protein binding, 635 nm, higher = more signal, called active from +8 up or from −8 down.
The subject of the next assay is XIP peptide (Xip251-270). Kind of assay: compounds binding XIP fragment 251-270 – biochemical, small-molecule microarray, fluorescence 635/667 nm, 0.5 µg/mL protein, primary screen (AID 1183). The following applies: fluorescence 635 nm, higher = more signal.
A short description of assay [12]: blood-stage malaria parasite viability loss – strain 3D7, DAPI fluorescence, 100 nL, primary screen (AID 1184).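 Note: parasites grown inside human red blood cells in medium with human serum.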 The settings on record: P. falciparum 3D7 growth, 3 d, higher = more signal.
Assay [13] deals with Homeobox protein Hox-A13 (Mus musculus) (UniProt Q62424). Kind of assay: disruptors of Hoxa13 oligonucleotide interaction – biochemical, fluorescence polarization, labeled oligonucleotide, primary screen (AID 1185). The settings on record: Hoxa13:DNA binding, 15 min, higher = more signal, called active from +8 up or from −8 down.
Assay [14] is described as follows: blockers of DNA damage checkpoint Chk1 activation – imaging, HeLa, hydroxyurea, phospho-Chk1 antibody, percent positive cells, primary screen (AID 1186). The settings on record: hydroxyurea-induced phospho-Chk1 immunofluorescence imaging, higher = more signal.
The nature of assay [15]: blockers of DNA damage checkpoint Chk1 activation – imaging, HeLa, hydroxyurea, phospho-Chk1 nuclear intensity, primary screen (AID 1187). The following applies: hydroxyurea-induced phospho-Chk1 immunofluorescence imaging, higher = more signal.

Experimental findings from PubChem BioAssay are described below.

Calls of active or inactive are those of the source. Unless noted, the rule behind the calls is not given here.

Sequence of E3 ubiquitin-protein ligase XIAP (Homo sapiens) (P98170 whole entry, looked up, the tested form may be a part): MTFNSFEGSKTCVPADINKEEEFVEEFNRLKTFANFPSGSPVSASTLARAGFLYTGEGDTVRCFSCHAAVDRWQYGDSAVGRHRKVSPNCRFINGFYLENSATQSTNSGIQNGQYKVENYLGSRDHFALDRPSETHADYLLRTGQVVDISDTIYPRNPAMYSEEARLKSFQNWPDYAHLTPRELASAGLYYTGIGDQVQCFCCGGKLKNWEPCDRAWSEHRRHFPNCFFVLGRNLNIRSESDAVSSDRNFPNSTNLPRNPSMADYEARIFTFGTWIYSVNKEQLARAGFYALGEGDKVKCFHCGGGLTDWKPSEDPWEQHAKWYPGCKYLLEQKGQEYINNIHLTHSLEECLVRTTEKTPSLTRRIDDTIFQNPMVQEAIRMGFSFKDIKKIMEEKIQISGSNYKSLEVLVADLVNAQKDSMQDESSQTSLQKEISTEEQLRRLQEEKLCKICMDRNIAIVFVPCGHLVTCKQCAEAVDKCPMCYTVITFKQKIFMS
Sequence of Dihydroorotate dehydrogenase (quinone), mitochondrial (Plasmodium falciparum (isolate 3D7)) (Q08210 whole entry, looked up): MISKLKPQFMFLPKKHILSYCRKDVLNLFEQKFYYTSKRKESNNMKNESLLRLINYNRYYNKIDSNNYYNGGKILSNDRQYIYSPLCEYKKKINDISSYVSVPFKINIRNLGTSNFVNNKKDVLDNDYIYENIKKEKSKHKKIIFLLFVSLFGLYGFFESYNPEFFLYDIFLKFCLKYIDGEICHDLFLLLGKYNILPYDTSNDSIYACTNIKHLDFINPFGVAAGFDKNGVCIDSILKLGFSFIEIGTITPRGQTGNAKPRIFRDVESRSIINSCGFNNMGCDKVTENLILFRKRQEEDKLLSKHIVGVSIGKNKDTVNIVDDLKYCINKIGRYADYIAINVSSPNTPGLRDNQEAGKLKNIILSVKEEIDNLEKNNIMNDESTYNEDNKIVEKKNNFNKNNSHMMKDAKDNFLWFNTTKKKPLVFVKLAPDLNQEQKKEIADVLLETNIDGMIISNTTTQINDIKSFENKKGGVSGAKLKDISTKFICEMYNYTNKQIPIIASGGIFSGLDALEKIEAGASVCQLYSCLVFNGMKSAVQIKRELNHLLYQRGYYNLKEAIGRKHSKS
Sequence of Homeobox protein Hox-A13 (Mus musculus) (Q62424 whole entry, looked up): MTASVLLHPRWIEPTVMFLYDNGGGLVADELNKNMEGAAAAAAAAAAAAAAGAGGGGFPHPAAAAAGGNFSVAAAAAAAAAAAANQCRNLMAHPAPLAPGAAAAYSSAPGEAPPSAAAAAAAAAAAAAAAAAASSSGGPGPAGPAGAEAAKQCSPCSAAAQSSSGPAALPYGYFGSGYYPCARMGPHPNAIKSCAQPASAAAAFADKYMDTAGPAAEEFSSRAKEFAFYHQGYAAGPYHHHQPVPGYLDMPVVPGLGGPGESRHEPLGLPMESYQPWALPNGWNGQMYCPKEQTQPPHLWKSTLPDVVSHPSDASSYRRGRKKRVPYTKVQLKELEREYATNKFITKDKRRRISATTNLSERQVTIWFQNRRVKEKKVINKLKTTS

For the compound `CS(=O)(=O)CCOC(=O)C1=CC(c2ccc(CO)cc2)=CC(C2CC2)N(Cc2sc3ccccc3c2Cl)C=C1C(=O)OCCS(C)(=O)=O` (stereo not given), the z-score in [1] was 0.315; in assay [2] it was -5.45 (inactive); in [3], -2.63 (inactive); in assay [5] it was -0.563 (inactive); in assay [6], 0.272 (inactive); in [7] it was -3.53 (inactive). Moreover, the z-score was -2.01 (inactive) in assay [8]; -1.85 in [9]; -3.02 in assay [12]; 0.0711 (inactive) in assay [13]; -0.27 (inactive) in assay [14]; 0.137 (inactive) in assay [15]. For the same compound, the composite z-score was -1.26 (inactive) in assay [4], 0.0049 in [10], 0.766 (inactive) in [11] and 0.492 in the assay with XIP peptide (Xip251-270).
As for `Cc1ccc(S[C@]2(C(=O)NCCN3CCOCC3)CC(=O)N(Cc3ccccc3Cl)[C@@H]2c2ccc(CO)cc2I)cc1`, the z-score was 0.466 in assay [1]; -3.6 (inactive) in assay [2]; -2.72 (inactive) in assay [3]; 0.379 (inactive) in assay [5]; -1.66 (inactive) in [6]; 0.392 (inactive) in assay [7]. The z-score in assay [8] is 0.475 (inactive); in [9], -1.7; in assay [12], -0.244; in [13], -2.18 (inactive); in assay [14], 0.0327 (inactive); in assay [15] it was 0.421 (inactive). The composite z-score in [4] was -0.576 (inactive); in [10] it was -0.259; in [11], 0.676 (inactive); with XIP peptide (Xip251-270), 0.433.
For `CCCC=C(CCC)[C@@H](NP(=O)(c1ccccc1)c1ccccc1)c1ccc(-c2ccccc2)cc1`, the z-score in assay [1] is 0.127; in assay [2], 2.21 (inactive); in [3], -1.16 (inactive); in assay [5] it was -0.511 (inactive); in assay [6], 1.42 (inactive); in assay [7], -0.492 (inactive). Further, the z-score in [8] is 0.477 (inactive); in assay [9] it was -1.72; in assay [12] it was 0.0851; in [13], -1.13 (inactive); in assay [14] it was 0.175 (inactive); in assay [15], -0.0233 (inactive). The composite z-score in assay [4] is 0.23 (inactive); in [10] it was 0.144; in [11], 0.356 (inactive); in the assay on XIP peptide (Xip251-270), 0.42.
`CCCC=C(CCC)[C@@H](NS(=O)(=O)c1ccc(C(F)(F)F)cc1)c1ccccc1`: the z-score in assay [1] is 0.281; in assay [2] it was 1.55 (inactive); in assay [3], -0.489 (inactive); in assay [5] it was 1.03 (inactive); in [6] it was 1.84 (inactive); in [7] it was -0.763 (inactive). In addition, the z-score is -0.197 (inactive) in assay [8]; -0.683 in assay [9]; -1.5 in assay [12]; -0.64 (inactive) in assay [13]; -0.0215 (inactive) in assay [14]; -0.157 (inactive) in [15]. Also, the composite z-score was 0.348 (inactive) in [4], -0.206 in assay [10], 0.25 (inactive) in assay [11] and -0.0998 in the assay with XIP peptide (Xip251-270).
With `C=CC[C@H](OC(=O)Nc1ccc(SC)cc1)c1ccc(O)c2ccccc12`, the z-score in assay [1] is -1.26; in assay [2], -16.6 (active); in assay [3], -6.71 (inactive); in assay [5], 1.44 (inactive); in [6] it was -20.3 (active); in [7], -0.146 (inactive). Further, the z-score in assay [8] is -0.772 (inactive); in [9], -5.02; in [12] it was -0.922; in [13], -1.35 (inactive); in [14] it was -0.0114 (inactive); in assay [15], 0.142 (inactive). Further, the composite z-score in [4] was -6.87 (inactive); in [10], 0.104; in [11], 1.07 (inactive); in the assay on XIP peptide (Xip251-270) it was 0.728.
As to `COCCOC(=O)N1C(=O)[C@@]2(c3ccccc31)[C@H](c1ccc(O)cc1)N1[C@H](c3ccccc3)[C@H](c3ccccc3)OC(=O)[C@H]1[C@@H]2C(=O)N1CCN(c2ncccn2)CC1`, the z-score in [1] is 0.0716; in [2], 0.353 (inactive); in assay [3], -0.183 (inactive); in assay [5] it was 2.33 (inactive); in assay [6], -0.451 (inactive); in assay [7], -0.838 (inactive). The z-score in [8] was -0.935 (inactive); in assay [9] it was -0.0522; in [12] it was -1.16; in assay [13], -2.14 (inactive); in assay [14], 0.0666 (inactive); in [15], 0.651 (inactive). Also, the composite z-score was -0.18 (inactive) in assay [4], 0.147 in assay [10], 1.84 (inactive) in assay [11] and 0.787 with XIP peptide (Xip251-270).
Regarding `COc1ccc(C#Cc2ccc3c(c2)[C@]2(C(=O)N3)[C@H](c3ccc(OCCO)cc3)N3[C@H](c4ccccc4)[C@H](c4ccccc4)OC(=O)[C@H]3[C@@H]2C(=O)NC[C@H](O)c2ccccc2)cc1`, the z-score in assay [1] is 0.0814; in [2], 3.07 (inactive); in [3], -0.883 (inactive); in [5], 2.34 (inactive); in [6], 4.84 (inactive); in assay [7] it was 0.595 (inactive). The z-score in [8] is 0.863 (inactive); in assay [9] it was -1.08; in assay [12], -1.78; in assay [13], -1.01 (inactive); in assay [14], -0.387 (inactive); in assay [15], -0.263 (inactive). Also, the composite z-score in assay [4] is -18.4 (active); in [10], 0.18; in [11], 0.47 (inactive); with XIP peptide (Xip251-270), 0.691.
On to `COC(=O)[C@@]1(Cc2ccc(F)cc2)[C@H]2c3cc(C(=O)N(C)C)n(Cc4ccc(OC(F)(F)F)cc4)c3C[C@H]2CN1C(=O)c1ccccc1`, for which the z-score in assay [1] was -0.674; in assay [2], 0.825 (inactive); in assay [3] it was -0.933 (inactive); in assay [5] it was 0.604 (inactive); in [6] it was 0.245 (inactive); in [7], -0.586 (inactive). Also, the z-score is -0.499 (inactive) in assay [8]; -0.603 in assay [9]; 0.595 in assay [12]; -0.102 (inactive) in assay [13]; 0.233 (inactive) in assay [14]; 0.579 (inactive) in [15]. The composite z-score in [4] is -0.0384 (inactive); in assay [10], -0.102; in assay [11], 0.342 (inactive); in the assay with XIP peptide (Xip251-270), -0.133.
Take `COc1cc2c(cc1O)C(C1CC1)N(C)CC2` (stereo not given): the z-score is 0.0514 in [1]; -0.391 (inactive) in assay [2]; 0.509 (inactive) in assay [3]; -0.572 (inactive) in [5]; -0.0321 (inactive) in assay [6]; 0.115 (inactive) in [7]. For the same compound, the z-score in assay [8] is 0.0029 (inactive); in [9], -0.0158; in assay [12], -0.871; in assay [13] it was -4.09 (inactive); in [14], 0.2 (inactive); in assay [15], 0.406 (inactive). For the same compound, the composite z-score in [4] is -0.501 (inactive); in assay [10], 0.175; in assay [11], -0.198 (inactive); in the assay on XIP peptide (Xip251-270), 0.598.
On to `CC#CCO[Si](C#Cc1ccccc1)(C(C)C)C(C)C`, for which the z-score in [1] is -0.112; in assay [2], -15.6 (active); in assay [3] it was -0.632 (inactive); in assay [5], 0.219 (inactive); in [6] it was 0.201 (inactive); in assay [7] it was -0.244 (inactive). Also, the z-score is -0.032 (inactive) in assay [8]; -0.67 in [9]; -0.916 in assay [12]; -1.19 (inactive) in [13]; 0.988 (inactive) in assay [14]; 0.598 (inactive) in assay [15]. For the same compound, the composite z-score is 0.108 (inactive) in [4], -0.127 in assay [10], 0.0308 (inactive) in assay [11] and -0.654 in the assay on XIP peptide (Xip251-270).
